Measurements from PubChem BioAssay (EPA / NIEHS).
“And” between values parts separate entries of the source, which are not always exact repeats. Equal values may be shown once. Results filed as inconclusive are left out. More than one record can exist for a structure, and the calls need not agree. The source made the active and inactive calls. Rule for the calls, unless noted: active = hit-call score of the fitted dose curve at least 0.9, where 1 is the maximum; inactive = score below 0.9.

How the values were obtained:
[1] = molecular target: Glucocorticoid receptor (Homo sapiens) (UniProt P04150); assay: ATG_GR_TRANS: Attagene TRANS-FACTORIAL HepG2 Assay for human Glucocorticoid Receptor (GR) (AID 2282978; active = hit-call score of the fitted dose curve at least 0.9, where 1 is the maximum;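 note: activators score as hits since higher reporter transcript over DMSO is fitted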); details: HepG2 Attagene TRANS GR reporter, mRNA transcription
Chain of Glucocorticoid receptor (Homo sapiens) (P04150 whole entry, looked up, the tested form may be a part): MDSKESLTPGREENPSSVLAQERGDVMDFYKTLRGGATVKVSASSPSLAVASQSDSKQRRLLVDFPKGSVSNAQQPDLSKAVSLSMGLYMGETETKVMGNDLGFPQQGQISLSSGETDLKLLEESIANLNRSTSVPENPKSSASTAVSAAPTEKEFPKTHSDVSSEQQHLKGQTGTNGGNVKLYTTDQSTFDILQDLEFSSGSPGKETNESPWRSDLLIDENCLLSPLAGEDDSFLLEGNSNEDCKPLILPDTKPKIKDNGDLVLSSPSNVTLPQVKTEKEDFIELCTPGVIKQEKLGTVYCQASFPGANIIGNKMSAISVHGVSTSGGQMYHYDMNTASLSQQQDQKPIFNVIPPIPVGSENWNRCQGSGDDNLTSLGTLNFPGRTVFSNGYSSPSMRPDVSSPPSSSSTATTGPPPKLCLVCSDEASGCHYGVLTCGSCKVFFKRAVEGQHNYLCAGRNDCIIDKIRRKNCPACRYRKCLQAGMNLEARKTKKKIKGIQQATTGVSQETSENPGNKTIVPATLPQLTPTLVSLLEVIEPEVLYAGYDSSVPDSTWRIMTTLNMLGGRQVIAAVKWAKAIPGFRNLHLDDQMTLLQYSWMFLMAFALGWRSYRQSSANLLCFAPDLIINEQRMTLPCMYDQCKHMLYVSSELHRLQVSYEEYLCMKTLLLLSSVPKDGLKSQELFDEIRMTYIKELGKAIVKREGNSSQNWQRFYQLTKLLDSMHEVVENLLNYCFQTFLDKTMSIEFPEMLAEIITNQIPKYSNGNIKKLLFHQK
How it was run: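 Transient MRTU transfection of HepG2 (GAL4-UAS reporters, exogenous NR-GAL4 chimeras), 24 h dosing. Readout: reporter transcript via RT-PCR + capillary electrophoresis fluorescence. Positive direction vs DMSO baseline.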

[2] = molecular target: Bile acid receptor (Homo sapiens) (UniProt Q96RI1); assay: ATG_FXR_TRANS: Attagene TRANS-FACTORIAL HepG2 Assay for Farnesoid X Receptor (FXR) (AID 2282979; active = hit-call score of the fitted dose curve at least 0.9, where 1 is the maximum;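 note: hits raise reporter mRNA above DMSO so AC50 marks FXR activation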); details: HepG2 Attagene TRANS FXR-GAL4 reporter transcription
Chain of Bile acid receptor (Homo sapiens) (Q96RI1 whole entry, looked up, the tested form may be a part): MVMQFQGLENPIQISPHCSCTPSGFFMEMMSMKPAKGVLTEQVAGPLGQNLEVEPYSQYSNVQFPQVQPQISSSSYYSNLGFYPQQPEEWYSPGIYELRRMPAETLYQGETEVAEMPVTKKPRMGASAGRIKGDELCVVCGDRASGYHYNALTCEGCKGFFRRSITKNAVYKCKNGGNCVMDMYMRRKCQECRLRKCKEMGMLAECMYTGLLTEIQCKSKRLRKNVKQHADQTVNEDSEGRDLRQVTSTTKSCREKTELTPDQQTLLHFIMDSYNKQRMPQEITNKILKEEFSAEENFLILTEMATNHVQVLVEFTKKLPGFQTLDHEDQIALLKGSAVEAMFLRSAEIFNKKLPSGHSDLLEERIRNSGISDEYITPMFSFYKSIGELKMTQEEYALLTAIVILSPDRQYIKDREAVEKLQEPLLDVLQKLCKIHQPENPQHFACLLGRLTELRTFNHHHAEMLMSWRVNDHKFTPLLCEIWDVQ
How it was run: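 HepG2 cells were transiently transfected with GAL4-UAS reporters driven by chimeric NR-Gal4 proteins and dosed for 24 h. Reporter mRNA was quantified by RT-PCR, fluorescent labelling, HpaI digestion and capillary electrophoresis, with gain of signal scored versus DMSO.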

[3] = molecular target: Oxysterols receptor LXR-alpha (Homo sapiens) (UniProt Q13133); assay: ATG_LXRa_TRANS: Attagene TRANS-FACTORIAL HepG2 Assay for human Liver X Receptor alpha (LXRa) (AID 2282980; active = hit-call score of the fitted dose curve at least 0.9, where 1 is the maximum); details: HepG2 Attagene TRANS reporter, LXRa transactivation
Chain of Oxysterols receptor LXR-alpha (Homo sapiens) (Q13133 whole entry, looked up, the tested form may be a part): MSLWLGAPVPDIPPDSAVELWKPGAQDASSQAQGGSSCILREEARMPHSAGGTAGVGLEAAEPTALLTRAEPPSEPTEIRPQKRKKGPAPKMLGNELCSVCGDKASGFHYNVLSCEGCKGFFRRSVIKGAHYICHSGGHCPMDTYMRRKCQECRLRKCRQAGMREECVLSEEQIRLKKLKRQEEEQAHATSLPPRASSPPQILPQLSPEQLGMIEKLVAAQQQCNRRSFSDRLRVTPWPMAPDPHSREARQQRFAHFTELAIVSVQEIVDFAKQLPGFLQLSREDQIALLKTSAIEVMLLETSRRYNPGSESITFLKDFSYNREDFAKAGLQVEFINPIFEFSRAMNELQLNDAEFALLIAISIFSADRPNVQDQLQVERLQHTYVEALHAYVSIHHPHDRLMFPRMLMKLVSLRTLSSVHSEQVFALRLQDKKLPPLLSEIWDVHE
How it was run: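 HepG2 cells transiently transfected with GAL4-UAS reporter units for chimeric NR-Gal4 proteins, exposed to chemicals for 24 h. Reporter mRNA quantified by RT-PCR and capillary electrophoresis; gain of signal fitted relative to DMSO.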

[4] = molecular target: Oxysterols receptor LXR-beta (Homo sapiens) (UniProt P55055); assay: ATG_LXRb_TRANS: Attagene TRANS-FACTORIAL HepG2 Assay for human Liver X Receptor beta (LXRb) (AID 2282981; active = hit-call score of the fitted dose curve at least 0.9, where 1 is the maximum); details: HepG2 Attagene TRANS GAL4-LXRb reporter, mRNA
How it was run: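 After 24 h of chemical treatment, transfected HepG2 cells yield total RNA; reporter cDNA is PCR-amplified, FAM-labelled, HpaI-cut and run on capillary electrophoresis. Signal reflects chimeric LXRb-Gal4 activity on GAL4-UAS reporters.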

[5] = molecular target: Hepatocyte nuclear factor 4-alpha (Homo sapiens) (UniProt P41235); assay: ATG_HNF4a_TRANS: Attagene TRANS-FACTORIAL HepG2 Assay for human Hepatocyte Nuclear Factor 4 alpha (HNF4a) (AID 2282982; active = hit-call score of the fitted dose curve at least 0.9, where 1 is the maximum); details: HepG2 HNF4a transactivation reporter, mRNA readout
Chain of Hepatocyte nuclear factor 4-alpha (Homo sapiens) (P41235 whole entry, looked up): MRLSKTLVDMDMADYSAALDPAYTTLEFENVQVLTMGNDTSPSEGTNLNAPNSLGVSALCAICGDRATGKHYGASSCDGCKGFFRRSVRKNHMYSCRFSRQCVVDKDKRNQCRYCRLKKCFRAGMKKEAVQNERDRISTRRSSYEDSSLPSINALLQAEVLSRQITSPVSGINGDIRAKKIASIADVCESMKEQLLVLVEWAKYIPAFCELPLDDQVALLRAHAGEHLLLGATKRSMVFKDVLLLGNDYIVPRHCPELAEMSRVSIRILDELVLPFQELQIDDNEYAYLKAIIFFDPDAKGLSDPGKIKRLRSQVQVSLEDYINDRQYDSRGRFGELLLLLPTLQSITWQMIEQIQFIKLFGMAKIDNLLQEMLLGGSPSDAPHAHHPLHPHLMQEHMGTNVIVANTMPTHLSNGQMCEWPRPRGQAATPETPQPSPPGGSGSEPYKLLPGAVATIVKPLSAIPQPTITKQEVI
How it was run: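 Multiplexed reporter assay: transfected HepG2, 24 h exposure, total RNA → oligo(dT) RT → PCR → 6-FAM extension → HpaI digest → CE fluorescence. DMSO = negative control.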

[6] = molecular target: Nuclear receptor subfamily 4 group A member 2 (Homo sapiens) (UniProt P43354); assay: ATG_NURR1_TRANS: Attagene TRANS-FACTORIAL HepG2 Assay for human Nuclear Receptor Related Protein 1 (NURR1) (AID 2282985; active = hit-call score of the fitted dose curve at least 0.9, where 1 is the maximum); details: HepG2 Attagene TRANS reporter, mRNA readout
Chain of Nuclear receptor subfamily 4 group A member 2 (Homo sapiens) (P43354 whole entry, looked up, the tested form may be a part): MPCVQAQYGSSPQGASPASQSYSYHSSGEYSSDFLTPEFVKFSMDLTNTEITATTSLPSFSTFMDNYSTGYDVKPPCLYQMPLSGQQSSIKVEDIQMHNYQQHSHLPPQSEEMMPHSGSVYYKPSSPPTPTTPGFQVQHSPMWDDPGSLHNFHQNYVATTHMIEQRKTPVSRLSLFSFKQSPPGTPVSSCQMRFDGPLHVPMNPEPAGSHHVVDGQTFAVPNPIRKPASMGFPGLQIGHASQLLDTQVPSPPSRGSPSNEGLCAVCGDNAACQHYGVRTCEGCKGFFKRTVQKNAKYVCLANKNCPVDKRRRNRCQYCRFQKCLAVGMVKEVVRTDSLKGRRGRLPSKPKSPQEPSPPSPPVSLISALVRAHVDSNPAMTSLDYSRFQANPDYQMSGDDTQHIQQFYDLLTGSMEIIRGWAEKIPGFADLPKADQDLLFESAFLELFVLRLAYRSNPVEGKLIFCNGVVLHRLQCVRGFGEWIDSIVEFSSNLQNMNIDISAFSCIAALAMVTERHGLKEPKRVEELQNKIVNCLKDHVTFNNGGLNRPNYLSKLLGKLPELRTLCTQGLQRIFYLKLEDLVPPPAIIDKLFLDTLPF
How it was run: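 Measures transcriptional activation by an exogenous NR-Gal4 chimera in transfected HepG2 liver cells. After 24 h, reporter RNA is reverse-transcribed, amplified and resolved by capillary electrophoresis; DMSO defines baseline.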

[7] = molecular target: Transcriptional activator Myb (Homo sapiens) (UniProt P10242); assay: ATG_Myb_CIS: Attagene CIS-FACTORIAL HepG2 Assay for human Myeloblastosis (Myb) Proto-Oncogene Transcription Factor (AID 2282986); details: HepG2 Attagene CIS-FACTORIAL Myb reporter transcription; actives raise or lower the signal
Chain of Transcriptional activator Myb (Homo sapiens) (P10242 whole entry, looked up): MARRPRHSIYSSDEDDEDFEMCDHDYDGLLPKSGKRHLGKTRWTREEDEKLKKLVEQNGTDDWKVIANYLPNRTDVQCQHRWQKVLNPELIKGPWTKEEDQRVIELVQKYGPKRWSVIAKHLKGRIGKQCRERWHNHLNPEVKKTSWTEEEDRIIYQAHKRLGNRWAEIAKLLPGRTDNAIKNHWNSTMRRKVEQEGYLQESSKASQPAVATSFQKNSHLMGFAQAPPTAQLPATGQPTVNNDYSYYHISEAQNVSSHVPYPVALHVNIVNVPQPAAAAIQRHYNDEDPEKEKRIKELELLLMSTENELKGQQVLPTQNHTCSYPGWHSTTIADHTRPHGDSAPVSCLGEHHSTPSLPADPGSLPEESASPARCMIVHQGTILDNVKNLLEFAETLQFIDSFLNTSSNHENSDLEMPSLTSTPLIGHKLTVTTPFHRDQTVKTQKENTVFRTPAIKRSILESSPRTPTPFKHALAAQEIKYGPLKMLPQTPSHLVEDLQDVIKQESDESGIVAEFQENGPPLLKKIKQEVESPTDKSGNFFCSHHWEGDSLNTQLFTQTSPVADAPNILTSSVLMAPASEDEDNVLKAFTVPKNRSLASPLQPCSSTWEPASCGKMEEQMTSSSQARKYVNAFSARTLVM
How it was run: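 HepG2, transient MRTU transfection (cis-element promoters, endogenous TF activity), 24 h compound exposure. Readout: reporter mRNA via RT-PCR, 6-FAM labeling, HpaI digest, capillary electrophoresis. Gain/loss fit vs DMSO.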

[8] = molecular target: Nuclear respiratory factor 1 (Homo sapiens) (UniProt Q16656); assay: ATG_NRF1_CIS: Attagene CIS-FACTORIAL HepG2 Assay for human Nuclear Respiratory Factor 1 (NRF1) Orphan Gene (AID 2282987); details: HepG2 NRF1 cis-element reporter, Attagene multiplex; actives raise or lower the signal
Chain of Nuclear respiratory factor 1 (Homo sapiens) (Q16656 whole entry, looked up): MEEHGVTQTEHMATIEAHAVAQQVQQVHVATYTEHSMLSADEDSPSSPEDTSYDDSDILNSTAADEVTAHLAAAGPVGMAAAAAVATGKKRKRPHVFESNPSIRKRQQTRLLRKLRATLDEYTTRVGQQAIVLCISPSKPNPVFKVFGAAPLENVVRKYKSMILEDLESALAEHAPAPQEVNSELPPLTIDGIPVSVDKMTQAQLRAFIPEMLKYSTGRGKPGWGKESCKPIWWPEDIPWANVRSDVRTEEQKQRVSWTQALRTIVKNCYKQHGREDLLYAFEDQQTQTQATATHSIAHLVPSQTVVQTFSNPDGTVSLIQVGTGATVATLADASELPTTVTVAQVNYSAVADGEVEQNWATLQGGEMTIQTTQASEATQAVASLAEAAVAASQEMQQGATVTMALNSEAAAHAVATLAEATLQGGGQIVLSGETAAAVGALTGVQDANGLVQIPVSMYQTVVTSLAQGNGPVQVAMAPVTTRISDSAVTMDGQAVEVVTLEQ
How it was run: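 Endogenous NRF1-driven reporter transcription measured in transiently transfected human HepG2 liver cells. Readout: reporter mRNA by RT-PCR and capillary electrophoresis with fluorescence detection, 24 h post-dosing. Gain or loss of signal fitted relative to DMSO baseline.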

[9] = molecular target: Myc proto-oncogene protein (Homo sapiens) (UniProt P01106); assay: ATG_Myc_CIS: Attagene CIS-FACTORIAL HepG2 Assay for human Myelocytomatosis (Myc) Proto-Oncogene Transcription Factor (AID 2282990); details: HepG2, Attagene cis-reporter transcription factor activity; actives raise or lower the signal
Chain of Myc proto-oncogene protein (Homo sapiens) (P01106 whole entry, looked up, the tested form may be a part): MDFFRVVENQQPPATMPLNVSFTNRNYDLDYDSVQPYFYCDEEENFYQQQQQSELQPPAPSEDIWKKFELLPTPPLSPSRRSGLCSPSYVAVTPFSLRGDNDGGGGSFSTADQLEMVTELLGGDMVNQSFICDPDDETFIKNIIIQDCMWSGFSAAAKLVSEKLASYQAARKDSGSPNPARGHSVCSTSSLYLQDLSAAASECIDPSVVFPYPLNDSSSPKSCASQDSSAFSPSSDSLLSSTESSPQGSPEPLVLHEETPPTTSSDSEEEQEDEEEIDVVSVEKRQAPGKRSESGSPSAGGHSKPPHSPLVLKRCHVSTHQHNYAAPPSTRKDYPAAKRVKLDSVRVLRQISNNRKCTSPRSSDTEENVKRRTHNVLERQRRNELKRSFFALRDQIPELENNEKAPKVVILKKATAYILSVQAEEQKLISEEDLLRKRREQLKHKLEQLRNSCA
How it was run: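 After 24 h chemical treatment of HepG2 cells carrying multiplexed cis-regulated reporter constructs, reporter transcripts quantified by RT-PCR and capillary electrophoresis of fluorescent fragments. Gain or loss fitted against DMSO baseline.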

[10] = ATG_NRF2_ARE_CIS: Attagene CIS-FACTORIAL HepG2 Assay for human Nuclear Factor Erythroid 2 Related Factor 2 (NFR2) response to Antioxidant Response Elements (ARE) (AID 2282992); details: HepG2 Attagene ARE/NRF2 reporter, transcription factor activity; actives raise or lower the signal
How it was run: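 Endogenous transcription factor activity read out as reporter transcript levels (RT-PCR plus capillary electrophoresis, fluorescence) in transiently transfected HepG2 cells. Measured at 24 h after dosing; gain or loss of signal fitted versus DMSO.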

[11] = molecular target: Cellular tumor antigen p53 (Homo sapiens) (UniProt P04637); assay: ATG_p53_CIS: Attagene CIS-FACTORIAL HepG2 Assay for human p53 Transcription Factor (AID 2282994); details: HepG2 p53 cis-element reporter, Attagene mRNA; actives raise or lower the signal
Chain of Cellular tumor antigen p53 (Homo sapiens) (P04637 whole entry, looked up): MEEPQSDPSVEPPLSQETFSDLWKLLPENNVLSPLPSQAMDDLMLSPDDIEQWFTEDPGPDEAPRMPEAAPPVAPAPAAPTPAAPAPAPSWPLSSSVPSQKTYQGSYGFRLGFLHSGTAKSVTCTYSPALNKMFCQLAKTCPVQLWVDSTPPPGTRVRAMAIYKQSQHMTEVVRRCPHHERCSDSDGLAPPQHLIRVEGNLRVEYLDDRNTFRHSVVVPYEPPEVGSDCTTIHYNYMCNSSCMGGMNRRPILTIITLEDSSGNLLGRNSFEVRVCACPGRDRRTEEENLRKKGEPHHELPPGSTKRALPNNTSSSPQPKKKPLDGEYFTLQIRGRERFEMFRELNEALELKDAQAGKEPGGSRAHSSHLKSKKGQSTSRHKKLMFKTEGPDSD
How it was run: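 Endogenous p53 activity read in transiently transfected HepG2 from a cis-element-driven reporter transcript after 24 h exposure. RNA reverse-transcribed, PCR-amplified, fluorescently labelled and sized by capillary electrophoresis; gain or loss fitted against DMSO baseline.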

[12] = molecular target: Estrogen-related receptor gamma (Homo sapiens) (UniProt P62508); assay: ATG_ERRg_TRANS: Attagene TRANS-FACTORIAL HepG2 Assay for human Estrogen-Related Receptor gamma (ERRg) (AID 2282977; active = hit-call score of the fitted dose curve at least 0.9, where 1 is the maximum;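 note: hits increase reporter signal over DMSO so potencies reflect activators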); details: HepG2 Attagene TRANS reporter, ERRg transactivation
How it was run: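 Exogenous NR-Gal4 chimera activity was assessed in HepG2 cells bearing transfected GAL4-UAS reporters. After 24 h dosing, total RNA underwent RT-PCR, fluorescent primer extension and HpaI digestion before capillary electrophoresis, with gain of signal scored against DMSO.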

[13] = ATG_M_32_TRANS: Attagene TRANS-FACTORIAL HepG2 Assay for M32 Transcription Factor (Internal Marker) (AID 2282984; active = hit-call score of the fitted dose curve at least 0.9, where 1 is the maximum;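 note: transcript level of a background control reporter unit measured by RT-PCR and capillary electrophoresis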); details: HepG2 Attagene TRANS M32 internal marker reporter
How it was run: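 Cell-based TRANS-format assay in HepG2: exogenous chimeric GAL4 reporter units transiently expressed, compounds applied 24 h. Reporter mRNA detected by RT-PCR plus capillary electrophoresis; this readout is an internal background marker.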

[14] = ATG_NF_kB_CIS: Attagene CIS-FACTORIAL HepG2 Assay for human Nuclear Factor Kappa B (NF-kB) (AID 2282991); details: HepG2 Attagene cis-factorial NF-kB reporter mRNA; actives raise or lower the signal
How it was run: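 Read-out: reporter transcript levels quantified by RT-PCR plus capillary electrophoresis of 6-FAM-labelled, HpaI-cut fragments. Transfected HepG2 cells, 24 h compound exposure, endogenous NF-kB-driven cis element; gain or loss scored versus DMSO.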

[15] = ATG_Oct_MLP_CIS: Attagene CIS-FACTORIAL HepG2 Assay for human Octamer-Binding Transcription Factor (Oct) (AID 2282993); details: HepG2 Attagene cis-factorial Oct reporter, mRNA; actives raise or lower the signal
How it was run: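 HepG2 cells transiently transfected with cis-promoter-driven multiplexed reporter transcription units, dosed for 24 h. Reporter mRNA quantified by RT-PCR, fluorescent labelling, HpaI digestion and capillary electrophoresis; bidirectional fits versus DMSO baseline.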

[16] = BSK_3C_TissueFactor: BioMAP Diversity Plus: 3C Assay for Tissue Factor Biomarker Activity (AID 2282997); details: BioMAP 3C HUVEC, tissue factor biomarker readout; actives raise or lower the signal
How it was run: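 Tissue Factor measured by ELISA, 24 h after treatment of primary HUVEC in the BioMAP 3C setting.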

[17] = BSK_3C_uPAR: BioMAP Diversity Plus: 3C Assay for Urokinase-type plasminogen activator receptor (uPAR) Biomarker Activity (AID 2282998); details: BioMAP 3C HUVEC, uPAR biomarker ELISA; actives raise or lower the signal
How it was run: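 Human umbilical vein endothelial primary cells were exposed to test chemical for 24 h. Cell-surface uPAR was then quantified by ELISA, and responses were fitted bidirectionally against DMSO as negative control and baseline.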

[18] = BSK_3C_VCAM1: BioMAP Diversity Plus: 3C Assay for Vascular cell adhesion molecule 1 (VCAM1) Biomarker Activity (AID 2282999); details: BioMAP 3C HUVEC, VCAM1 ELISA, cytokine-stimulated; actives raise or lower the signal
How it was run: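 Activity fitted in both directions relative to DMSO, with ELISA measurement of the surface marker on primary HUVEC (3C) at 24 h post-treatment; parallel SRB staining (0.1% SRB, TCA-fixed, 560 nm) flagged overt cytotoxicity.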

[19] = ATG_M_06_TRANS: Attagene TRANS-FACTORIAL HepG2 Assay for M06 Transcription Factor (Internal Marker) (AID 2282983; active = hit-call score of the fitted dose curve at least 0.9, where 1 is the maximum); details: HepG2 Attagene TRANS M06 internal marker reporter
How it was run: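 mRNA levels of a reporter transcript, quantified as FAM fluorescence on capillary electrophoresis, served as readout. HepG2 cells expressing exogenous GAL4-chimera reporter constructs were exposed for 24 h. Gain of signal over DMSO was evaluated.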

[20] = ATG_NFI_CIS: Attagene CIS-FACTORIAL HepG2 Assay for human Nuclear Factor I (NFI) (AID 2282989); details: HepG2 cis-regulatory reporter, NFI response element transcription; actives raise or lower the signal
How it was run: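 HepG2 cells transiently transfected with cis-element-driven multiplexed reporter transcription units, dosed for 24 h. Reporter mRNA quantified by RT-PCR, fluorescent labelling, HpaI digestion and capillary electrophoresis; bidirectional fit versus DMSO baseline.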

Measured: AC50

Nc1cc(Cl)c(N)c(Cl)c1
inactive: [1] | [2] | [3] | [4] | [5] | [6] | [7] | [8] | [9] | [11]
active: [10] 9.89 µM

OCC(F)(F)C(F)(F)C(F)(F)C(F)(F)C(F)(F)C(F)F
not listed: [1] | [4] | [19] | [20]
inactive: all other assays above

CS(C)(=O)=O
active: [10] 27.5 µM
not listed: [4] | [5] | [12] | [15]
inactive: all other assays above

O=S(=O)(O)C(F)(F)C(F)(F)C(F)(F)C(F)(F)C(F)(F)C(F)(F)C(F)(F)F
active: [7] 160 µM | [10] 42.6 µM and 30.3 µM
inactive: [1] | [2] | [3] | [19] | [13] | [7] | [8] | [20] | [9] | [14] | [15] | [11] | [16] | [17] | [18]

O=C(O)C(F)(OC(F)(F)C(F)(OC(F)(F)C(F)(F)C(F)(F)F)C(F)(F)F)C(F)(F)F (stereo not given)
inactive: [1] | [2] | [3] | [4] | [5] | [19] | [13] | [6] | [7] | [8] | [20] | [9] | [14] | [10] | [15] | [11] | [16] | [17] | [18]
active: [6] 98.8 µM
